Results published in PubChem BioAssay (NCI).
Compounds without any hit were thinned out: in the full panel of roughly 79,000, 15% have a hit. No stated cut-off is given here; in the data, active means growth inhibition above about 70%; inactive means the rest.

Key:
[1] = NCI Yeast Anticancer Drug Screen. Data for the rad50 strain (AID 155);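 further: 0% = growth of vehicle-only cultures of the same strain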; details: S. cerevisiae rad50 strain growth inhibition; at 50.0 µM; active compounds read high
In short: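 Relative growth inhibition (compound vs vehicle) was measured in yeast with a defined repair-gene alteration.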

[2] = NCI Yeast Anticancer Drug Screen. Data for the mec2-1 strain (AID 157); details: S. cerevisiae mec2-1 strain, at 50.0 µM, active compounds read high
In short: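 Vehicle-treated cultures served as reference for growth inhibition of compound-exposed mec2-1 yeast.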

[3] = NCI Yeast Anticancer Drug Screen. Data for the sgs1 mgt1 strain (AID 161);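 further: 0% = growth of cultures given vehicle only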; details: S. cerevisiae sgs1 mgt1 strain, at 50.0 µM, active compounds read high
In short: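 Read-out: growth inhibition vs vehicle controls. Cells: mutant yeast strain deficient in DNA damage repair.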

[4] = NCI Yeast Anticancer Drug Screen. Data for the cln2 rad14 strain (AID 165);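 further: 0% = growth equal to vehicle treated cultures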; details: S. cerevisiae cln2 rad14 strain, at 50.0 µM, active compounds read high
In short: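 Each compound was tested on cln2 rad14 yeast. Inhibition of growth was calculated against vehicle-exposed controls.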

[5] = NCI Yeast Anticancer Drug Screen. Data for the bub3 strain (AID 167); details: S. cerevisiae bub3 mutant strain, at 50.0 µM, active compounds read high
In short: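 Screening used yeast with an engineered genetic alteration affecting cell cycle control. Compound-exposed cultures were compared with vehicle cultures, and reduced growth was taken as inhibition.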

[6] = NCI Yeast Anticancer Drug Screen. Data for the mlh1 rad18 strain (AID 175); details: S. cerevisiae mlh1 rad18 strain growth inhibition; at 50.0 µM; active compounds read high
In short: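 Vehicle-treated cultures served as the reference for growth inhibition in a yeast strain carrying DNA damage repair alterations exposed to each compound.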

Measured: growth inhibition

O=C(O)c1cccc(SS(=O)(=O)c2cccc(C(=O)O)c2)c1
inactive: [1] -18.4% | [2] -13.4% | [3] -10.1% | [4] 9.45% | [5] 7.5% | [6] -7.45%

Clc1cc(OC2C3CC4CC(C3)CC2C4)nc(Cl)n1 (stereo not given)
inactive: [1] 8.45% | [2] 1.45% | [3] 27.7% | [4] -1.1% | [5] 16.3% | [6] 65.8%

Nc1ccc(C(=O)N/C(=C\c2cccc([N+](=O)[O-])c2)c2nc3ccc(Cl)cc3[nH]2)cc1
inactive: [1] -10.1% | [2] -21.4% | [3] -25.3% | [4] -17.9% | [5] 1% | [6] -15.9%

ClC1(c2ccccc2)c2ccccc2C(Cl)(c2ccccc2)c2ccccc21 (stereo not given)
inactive: [1] 17.9% | [2] 0.1% | [3] -6.7% | [4] -3.8% | [5] 12.2% | [6] 27.9%

Cc1ccc([N+](=O)[O-])cc1Br
inactive: [1] 0.3% | [2] -16.1% | [3] -0.5% | [4] -11.8% | [5] 5.5% | [6] 4%

CCCCNC(=O)c1ccccc1C
inactive: [1] 4.8% | [2] 4.7% | [3] -6.7% | [4] -34.9% | [5] 2.25% | [6] 1.35%

CCCCCCCCCO
inactive: [1] 13.7% | [2] -4.8% | [3] 19.9% | [4] 11.3% | [5] 12.8% | [6] 19.3%

C1OCC(C2OCOC2C2OCOC2C2COCO2)O1 (stereo not given)
inactive: [1] 7.8% | [2] 20.9% | [3] -5.25% | [4] -8.65% | [5] 34.9% | [6] 9.5%

Cc1c(C)c2cc3ccc(Cl)cc3nc2c2ccccc12
inactive: [1] -7.65% | [2] -16.9% | [3] 2.75% | [4] -21.6% | [5] 2.9% | [6] 1.7%

C[n+]1c(C2(O)CCCCCCCCCCC2)sc2ccccc21
inactive: [1] 3.8% | [2] 10.1% | [3] 1.5% | [4] -11.3% | [5] 1.4% | [6] 34.4%

CCCC(=O)OCC(COC(=O)CCC)OC(=O)CCC
inactive: [1] -26.8% | [2] -8.35% | [3] -17.4% | [4] 24.6% | [5] 4.9% | [6] 7.1%

O=c1[nH]ncc2ccccc12
inactive: [1] -3.1% | [2] -16.2% | [3] -3.95% | [4] -53.5% | [5] -4.75% | [6] -2.45%

C=CCOC(=O)CC(=C)C(=O)OCC=C
inactive: [1] 8.5% | [2] 26.4% | [3] -8.95% | [4] -4.7% | [5] -5.65% | [6] -3.55%

O=[N+]([O-])/C(C(Cl)=C(Cl)Cl)=C1\NCCS1
inactive: [1] 39.7% | [2] 25.5% | [3] 40.2% | [4] 9.7% | [5] 34.6% | [6] 42.3%

N#CC(/C(CCCC(=O)Nc1cccc([N+](=O)[O-])c1)=N/NC(=O)c1cc2ccccc2cc1O)c1ccccc1 (stereo not given)
inactive: [1] 41.4% | [2] 41.4% | [3] -17.2% | [4] 9.4% | [5] 36.8% | [6] 38%

Cc1cccc(/C=C/c2csnn2)n1
inactive: [1] -25.1% | [2] -6.75% | [3] -8.4% | [4] 14.6% | [5] -6.05% | [6] -15.2%

Cc1ccc(Cl)cc1NC(=O)C(Br)C(Br)c1ccccc1 (stereo not given)
inactive: [1] 20.6% | [2] -7.7% | [3] 11.9% | [4] 0.85% | [5] -0.1% | [6] 6.2%

CN(C)C(=S)N(C)C
inactive: [1] -37.1% | [2] -33% | [3] -17.4% | [4] 0.45% | [5] -23.2% | [6] -23.7%

CCCCNC(=O)C(C)S(=O)(=O)c1ccc(C)cc1 (stereo not given)
inactive: [1] 6.6% | [2] 16.4% | [3] -17.3% | [4] -21.7% | [5] -2% | [6] 11.8%

CCCCCCCCCCCCCCCCN1C(=O)C2C(C1=O)C1(Cl)C(Cl)=C(Cl)C2(Cl)C1(Cl)Cl (stereo not given)
inactive: [1] 7.85% | [2] -6.3% | [3] -2.55% | [4] -0.65% | [5] -4.6% | [6] 10.2%
